Screens: PubChem, National Center for Advancing Translational Sciences (NCATS)
HCV inh – inhibitors of hepatitis C virus infection | Huh7.5.1 HCVcc-Cre infection, luciferase reporter, 44 h | Potency, µM (highest dose often 41.8 µM), without a hit: top-dose activity change, negative = inhibition, actives largely listed as inhibitors | actives 3.4% (n = 340,000) | AID 651820; also: potency is read from the fitted curve at half-maximal effect
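After 44 h co-culture of compound, cells and HCVcc-Cre (~0.5 moi), substrate is added for 15 min at room temperature and luciferase measured over 15 sec. Cells were seeded at 1,000/well and pre-cultured 4 h.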
Pf growth 96h – inhibits malaria parasite growth, 96 h; actives 6.9% (n = 320,000); P. falciparum luciferase reporter growth, 96 h; AID 504834; Potency, µM (top dose mostly 28.7 µM), without a hit: top-dose activity change, negative = inhibition, hits mostly inhibitors; also: potency is read from the fitted curve at half-maximal effect
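Plates of compound plus infected erythrocytes (2% hematocrit, 0.05% parasitemia final) incubate 96 hours, 37 C, 5% CO2. Detection reagent added; reduced luminescence from the parasites' luciferase reporter flags inhibition.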
Pf growth 48h – P. falciparum growth inhibition at 48 hours (one generation). P. falciparum luciferase growth in erythrocytes, 48 h. Potency, µM (top dose mostly 28.7 µM), without a hit: top-dose activity change, negative = inhibition, hits mostly inhibitors. actives 5.9% (n = 310,000); also: potency is read from the fitted curve at half-maximal effect
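Read-out is firefly luciferase luminescence from an integrated reporter in P. falciparum, so falling signal marks reduced parasite growth. Infected erythrocytes were at 2% hematocrit and 0.1% parasitemia (final) in Albumax-supplemented RPMI 1640.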
HCMV antiviral – inhibitors of human cytomegalovirus. activity change, negative = inhibition, % at 57.5 µM. HFF cells, HCMV-luciferase reporter, 72 h; active compounds read low. actives 4.5% (n = 410,000); in the data active = activity change below about -60%; inconclusive = no clear call, values can overlap the other calls; inactive = above about -39%
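HFF cells seeded 16 h at 37C, treated with compounds, infected with luciferase-reporter HCMV at MOI 1 PFU/cell; luciferase read at 72 h post infection, normalized to buffer-only and Salinomycin controls.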
Active calls of the source: *; [ ] = another dose, or the depositor's remark. Only some compounds are listed: those with a hit (about 13% of all), similar ones and a draw of the others. Unless noted, calls follow the shape of the dose curve; as a rule, active = well fitted inhibition curve with a large enough effect; inconclusive = small, poorly fitted or top-dose-only effect, or another doubt; inactive = no such curve, though single readings can be large or run the other way. % is scaled to controls: 0 for no effect and ±100 for the full control effect.

Screening CC1CCc2nn(CC(=O)NC3CCCC(C)C3C)cc2C1 (centres undefined) returned HCV inh inconclusive, Pf growth 96h 0.37µM*, Pf growth 48h 7% and HCMV antiviral -31.
`C/C(=C\c1cccs1)C(=O)c1c(C)cc(C)[nH]c1=O` gave HCV inh 11%, Pf growth 96h 32%, Pf growth 48h 6% and HCMV antiviral -12.
`Cc1ccc(Nc2sc(C(=O)c3ccccc3)c(N)c2S(=O)(=O)c2ccccc2)cc1Cl` gave HCMV antiviral 16.
CCSc1cc(C)nc2c(-c3ccccc3)c(C)nn12 was read as HCV inh inconclusive, Pf growth 96h inconclusive and HCMV antiviral -27.
Cc1ccc(SC[C@H](Cc2ccccc2)N2CC[C@@H](NC(=O)OCc3ccccc3)CCC2=O)cc1 was read as Pf growth 96h 8.3µM* and Pf growth 48h inconclusive.
For Cc1ccc(-c2cc(C(=O)N/N=C/c3ccco3)n[nH]2)s1 the results were HCV inh 3%, Pf growth 96h 68%, Pf growth 48h 10µM* and HCMV antiviral -25.
For COc1cccc(C2C3=C(N=C4SCC(=O)N42)c2ccccc2CC3)c1OC (centres undefined) the results were HCV inh inconclusive, Pf growth 96h 186%, Pf growth 48h 12µM* and HCMV antiviral -15.
COc1cc2nc(C(C)(C)C)oc(=O)c2cc1OC was read as HCV inh 13%, Pf growth 96h 33%, Pf growth 48h 22% and HCMV antiviral -3.
Screening CCN(CC)CCNC(=O)c1ccc(NC(C)=O)cc1 returned HCV inh 3%[8.37 µM], Pf growth 96h 3%, Pf growth 48h 11% and HCMV antiviral 46.
CCc1ccc(OCC(=O)Nc2cc(-c3ccc(C)cc3)no2)cc1 was read as HCMV antiviral 56.
Screening COC(=O)C1CCN(CC(=O)Nc2cc(C)c3c(=O)oc4ccccc4c3n2)CC1 returned HCMV antiviral 3.
Screening CN(CC(=O)Nc1cccc(S(=O)(=O)NC2=NCCCCC2)c1)Cc1ccc(C(C)(C)C)cc1 returned HCV inh inconclusive, Pf growth 96h inconclusive, Pf growth 48h inconclusive and HCMV antiviral 9.
For CC1=C(C(=O)N2CCOCC2)CC(CC(=O)NC(c2ccccc2)c2ccccc2)C(=O)N1CCC1=CCCCC1 (centres undefined) the results were HCMV antiviral 12.
C[C@H]1[C@@H](NS(=O)(=O)c2ccc([N+](=O)[O-])cc2[N+](=O)[O-])CC[C@@]23CCCN2C(=O)CCC[C@@H]13 was read as HCMV antiviral 12.
For Cc1ccc(-n2c(=O)c3c4c(sc3n(CC(=O)Nc3ccccc3C)c2=O)CCCCC4)cc1C the results were HCMV antiviral 7.
For CC(C)(C)n1nc2c(c1NC(=O)Cc1cccs1)CSC2 the results were Pf growth 96h 21%.
CC(C)CC(OC(=O)c1cccs1)C(=O)NCc1ccco1 (centres undefined) was read as HCV inh 4%, Pf growth 96h -8%, Pf growth 48h 13µM* and HCMV antiviral 0.
For CN(CCCN1c2ccccc2CCc2ccccc21)CC(=O)c1ccc(Cl)cc1 the results were Pf growth 96h 15µM* and Pf growth 48h -99%.
COc1ccccc1NC(=O)N1CCC(c2nc3cc(C)c(C)cc3[nH]2)CC1 was read as HCV inh inconclusive, Pf growth 96h 46%, Pf growth 48h inconclusive and HCMV antiviral -64*.
For Cc1nc(CC(=O)Nc2nc(-c3ccccc3)cs2)cs1 the results were HCV inh inconclusive, Pf growth 96h inconclusive, Pf growth 48h 45% and HCMV antiviral -73*.
For CCCCn1c(N)c(N(CCC(C)C)C(=O)c2cc(Cl)nc3ccccc23)c(=O)[nH]c1=O the results were HCV inh -1%, Pf growth 96h inconclusive, Pf growth 48h -28% and HCMV antiviral -3.
Screening Cc1cc(S(=O)(=O)N2CC(=O)N(CCc3ccccc3)C(=O)C2)ccc1F returned HCV inh 6%, Pf growth 96h 34%, Pf growth 48h -3% and HCMV antiviral -89*.
COc1ccc(-c2nc3ccccc3n3c(-c4ccc(OC)cc4)c4c(=O)n(C)c(=O)n(C)c4c23)cc1 was read as HCMV antiviral 27.
`Cc1ccc(Cl)cc1N1CCN(C(=O)c2ccccc2SCC(=O)N2CCCC2)CC1` gave HCV inh 11µM*, Pf growth 96h inconclusive, Pf growth 48h inconclusive and HCMV antiviral -13.
For Cc1ccc(-c2cc(C(F)F)n3ncc(C(=O)Nc4c(C)nn(Cc5ccccc5Cl)c4C)c3n2)cc1 the results were HCV inh inconclusive, Pf growth 96h inconclusive, Pf growth 48h inconclusive and HCMV antiviral -95*.
Screening COc1ccccc1Nc1nnc(SCC2CCCCO2)s1 (centres undefined) returned HCV inh 7.9µM*, Pf growth 96h -60%, Pf growth 48h 195% and HCMV antiviral 90.
COc1ccccc1C=C1CCc2ccccc2C1=O was read as HCMV antiviral 15.
Screening O=C(Nc1ccc(Br)c(Cl)c1)C1CC1 returned HCV inh inconclusive, Pf growth 96h 18%, Pf growth 48h 10% and HCMV antiviral -62*.
For Cc1cc(OCC(=O)Nc2cc(-c3nc4ccccc4[nH]3)ccc2C)ccc1Cl the results were HCMV antiviral 54.
For COc1cc(-c2ccc3sc(-c4ccsc4)c(C#CCO)c3c2)cc(OC)c1OC the results were HCV inh 3.2µM*, Pf growth 96h inconclusive, Pf growth 48h 12µM* and HCMV antiviral -23.
`CCC[N+](CC#Cc1ccccc1)(CCC)CC(=O)OC` gave HCV inh 1%, Pf growth 96h inconclusive, Pf growth 48h 0% and HCMV antiviral -38.
For C=CCN1CCc2cc(O)c(O)cc2C(c2ccccc2)C1 (centres undefined) the results were HCV inh -24%, Pf growth 96h inconclusive, Pf growth 48h 12µM* and HCMV antiviral 27.
Screening Cc1ccc(C)c(CN2C(=O)c3ccccc3S(=O)(=O)c3ccc(C(=O)N(C)C4CCCCC4)cc32)c1 returned HCMV antiviral -76*.
COc1ccc(Sc2cnn(-c3ccccc3)c(=O)c2Cl)cc1 was read as HCV inh -12%, Pf growth 96h -16%, Pf growth 48h 4% and HCMV antiviral inconclusive.
Screening Cc1ccc(NC2=C(Cl)C(=O)OC2NC(=O)c2ccccc2)cc1 (centres undefined) returned HCV inh 2%, Pf growth 96h 1µM*, Pf growth 48h inconclusive and HCMV antiviral -22.
For CCC1CCCCN1C(=O)c1ccc2c(c1)N(Cc1cccc(Cl)c1)C(=O)c1ccccc1S2(=O)=O (centres undefined) the results were HCMV antiviral 21.
CCOCCn1c(CN2CCN(C(c3ccccc3)c3ccccc3)CC2)nc2c1c(=O)n(C)c(=O)n2C was read as HCV inh 8%, Pf growth 96h -10%, Pf growth 48h 1.5µM* and HCMV antiviral -23.
